Reference: PubChem BioAssay (EPA / NIEHS)
“And” between values parts separate entries of the source, which are not always exact repeats. Equal entries are not always repeated. Records with an inconclusive call do not appear. Some structures have more than one record in an assay (separate samples or runs), and their calls can disagree. The source made the active and inactive calls. How the source made its calls, unless noted: active means hit-call score of the fitted dose curve at least 0.9, where 1 is the maximum; inconclusive means response in the unintended direction; inactive means score below 0.9.

Legend:
[1] = ATG_Oct_MLP_CIS: Attagene CIS-FACTORIAL HepG2 Assay for human Octamer-Binding Transcription Factor (Oct) (AID 2282993; active means hit-call score of the fitted dose curve at least 0.9, where 1 is the maximum; inactive means score below 0.9); conditions: HepG2 Attagene cis-factorial Oct reporter, mRNA; actives raise or lower the signal
In short: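 Read-out: reporter mRNA via RT-PCR plus capillary electrophoresis of 6-FAM-labelled fragments. Transiently transfected HepG2, 24 h exposure, endogenous TF activity on cis elements. Gain or loss of signal fitted relative to DMSO.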

[2] = molecular target: Cellular tumor antigen p53 (Homo sapiens) (UniProt P04637); test: ATG_p53_CIS: Attagene CIS-FACTORIAL HepG2 Assay for human p53 Transcription Factor (AID 2282994; active means hit-call score of the fitted dose curve at least 0.9, where 1 is the maximum; inactive means score below 0.9); conditions: HepG2 p53 cis-element reporter, Attagene mRNA; actives raise or lower the signal
In short: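 HepG2, transient MRTU transfection (cis promoter elements, endogenous TFs); 24 h dosing; RNA isolation, RT-PCR, 6-FAM primer extension, HpaI digest, CE fluorescence; bidirectional fit vs DMSO.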

[3] = BSK_3C_uPAR: BioMAP Diversity Plus: 3C Assay for Urokinase-type plasminogen activator receptor (uPAR) Biomarker Activity (AID 2282998; active means hit-call score of the fitted dose curve at least 0.9, where 1 is the maximum; inactive means score below 0.9); conditions: BioMAP 3C HUVEC, uPAR biomarker ELISA; actives raise or lower the signal
In short: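 HUVEC primary cells; 24 h post-dose; uPAR by ELISA; gain or loss of signal fitted bidirectionally vs DMSO baseline.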

[4] = BSK_3C_VCAM1: BioMAP Diversity Plus: 3C Assay for Vascular cell adhesion molecule 1 (VCAM1) Biomarker Activity (AID 2282999; active means hit-call score of the fitted dose curve at least 0.9, where 1 is the maximum; inactive means score below 0.9); conditions: BioMAP 3C HUVEC, VCAM1 ELISA, cytokine-stimulated; actives raise or lower the signal
In short: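 Human umbilical vein endothelial cells (3C system), biomarker read by ELISA 24 h after dosing; bidirectional fit against DMSO baseline. Cytotoxicity tracked by SRB total-protein staining in parallel cultures at biomarker time.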

[5] = BSK_4H_Eotaxin3: BioMAP Diversity Plus: 4H Assay for Eotaxin 3 Biomarker Activity (AID 2283000; active means hit-call score of the fitted dose curve at least 0.9, where 1 is the maximum; inactive means score below 0.9); conditions: primary human endothelial cells (HUVEC); actives raise or lower the signal
In short: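 Endothelial primary cells (human umbilical vein) exposed to compound for 24 h. ELISA detection of Eotaxin-3.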

[6] = molecular target: human Peroxisome Proliferator-activated Receptor alpha (PPARa), PPARA (gene 5465) (UniProt Q07869); test: ATG_PPARa_TRANS: Attagene TRANS-FACTORIAL HepG2 Assay for human Peroxisome Proliferator-activated Receptor alpha (PPARa) (AID 2283001);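 on AC50: potency for gain of reporter signal over DMSO so agonist or activator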
In short: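 Measures transcriptional activity of an exogenous chimeric PPARa-Gal4 protein in transiently transfected HepG2 cells after 24 h dosing. Reporter mRNA quantified via RT-PCR and capillary electrophoresis; DMSO served as negative control.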

[7] = molecular target: human Peroxisome Proliferator-activated Receptor delta (PPARd), PPARD (gene 5467) (UniProt Q03181); test: ATG_PPARd_TRANS: Attagene TRANS-FACTORIAL HepG2 Assay for human Peroxisome Proliferator-activated Receptor delta (PPARd) (AID 2283002)
In short: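 Read-out: reporter mRNA induction, quantified by fluorescent RT-PCR products resolved by capillary electrophoresis. Human HepG2 liver cells carried transiently transfected Gal4-UAS reporter constructs with chimeric NR-Gal4 fusions. Cells were dosed for 24 h; DMSO served as baseline.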

[8] = read-out: Intercellular Adhesion Molecule 1 (ICAM1), ICAM1 (gene 3383); test: BSK_3C_ICAM1: BioMAP Diversity Plus: 3C Assay for Intercellular Adhesion Molecule 1 (ICAM1) Biomarker Activity (AID 2283003; active means hit-call score of the fitted dose curve at least 0.9, where 1 is the maximum; inactive means score below 0.9); conditions: primary human endothelial cells (HUVEC); actives raise or lower the signal
In short: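 Human vascular endothelial primary cells, 3C conditions, 24 h treatment. ICAM-1 by ELISA.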

[9] = molecular target: human Retinoic Acid Receptor beta (RARb), RARB (gene 5915) (UniProt P10826); test: ATG_RARb_TRANS: Attagene TRANS-FACTORIAL HepG2 Assay for human Retinoic Acid Receptor beta (AID 2283004)
In short: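 HepG2, transient MRTU transfection, NR–Gal4 chimera, 24 h treatment; RT-PCR plus CE fluorescence detection of reporter mRNA; gain of signal vs DMSO.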

[10] = molecular target: Retinoic acid receptor alpha (Homo sapiens) (UniProt P10276); test: ATG_RARa_TRANS: Attagene TRANS-FACTORIAL HepG2 Assay for human Retinoic Acid Receptor alpha (RARa) (AID 2283005)
In short: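 HepG2 transiently transfected with multiplex GAL4-UAS reporter units including a human RARa–GAL4 chimera; 24 h compound exposure. Reporter mRNA quantified by RT-PCR, 6-FAM labeling and capillary electrophoresis; gain of signal versus DMSO.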

[11] = BSK_3C_Proliferation: Cell Proliferation Assessment in the BioMAP Diversity Plus: 3C Assay (AID 2283006; active means hit-call score of the fitted dose curve at least 0.9, where 1 is the maximum; inactive means score below 0.9;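 on AC50: potency may reflect either rise or fall in cell number versus DMSO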); conditions: primary human endothelial cells (HUVEC)
In short: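 Proliferation of human vascular endothelial primary cells after 48 h dosing, quantified as SRB-stained protein at 560 nm relative to DMSO.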

[12] = molecular target: Peroxisome proliferator-activated receptor gamma (Homo sapiens) (UniProt P37231); test: ATG_PPARg_TRANS: Attagene TRANS-FACTORIAL HepG2 Assay for human Peroxisome Proliferator-activated Receptor-gamma (PPARg) (AID 2283007)
In short: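 Multiplexed reporter transcription units in HepG2, 24 h dosing, reporter transcripts quantified by fluorescent RT-PCR and capillary electrophoresis. Increase over DMSO scored.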

[13] = molecular target: human Retinoic Acid Receptor gamma (RARg), RARG (gene 5916) (UniProt P13631); test: ATG_RARg_TRANS: Attagene TRANS-FACTORIAL HepG2 Assay for human Retinoic Acid Receptor gamma (RARg) (AID 2283009);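 on AC50: AC50 is for reporter induction above DMSO meaning RARg activation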
In short: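 HepG2, RARg-GAL4 TRANS system, 24 h exposure; reporter mRNA by RT-PCR + CE fluorescence; increase over DMSO.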

[14] = molecular target: human RAR-related Orphan Receptor gamma (RORg), RORC (gene 6097) (UniProt P51449); test: ATG_RORg_TRANS: Attagene TRANS-FACTORIAL HepG2 Assay for human RAR-related Orphan Receptor gamma (RORg) (AID 2283011)
In short: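 Activity is scored as increase in GAL4-UAS reporter mRNA over DMSO, detected by fluorescent RT-PCR and capillary electrophoresis in HepG2 cells transiently expressing a RORg-Gal4 chimera, 24 h after dosing.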

[15] = molecular target: Retinoic acid receptor RXR-alpha (Homo sapiens) (UniProt P19793); test: ATG_RXRa_TRANS: Attagene TRANS-FACTORIAL HepG2 Assay for human Retinoid X Receptor alpha (RXRa) (AID 2283012)
In short: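 Cells (HepG2) carried transiently transfected GAL4-responsive reporter units. Following a 24 h chemical incubation, reporter mRNA induction was read via RT-PCR fragment analysis; DMSO served as negative control and baseline.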

[16] = molecular target: human Retinoid X Receptor beta (RXRb), RXRB (gene 6257) (UniProt P28702); test: ATG_RXRb_TRANS: Attagene TRANS-FACTORIAL HepG2 Assay for human Retinoid X Receptor beta (RXRb) (AID 2283013)
In short: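 Multiplexed TRANS reporter assay in HepG2; 24 h dosing; reporter mRNA by RT-PCR/CE fluorescence; gain-of-signal relative to DMSO.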

[17] = molecular target: human Thyroid Receptor alpha (THRa1), THRA (gene 7067) (UniProt P10827); test: ATG_THRa1_TRANS: Attagene TRANS-FACTORIAL HepG2 Assay for human Thyroid Receptor alpha (THRa1) (AID 2283014)
In short: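 First, HepG2 cells receive multiple GAL4-UAS reporter units and the chimeric receptor. They are then dosed for 24 h, after which RNA is reverse-transcribed, amplified, labelled, HpaI-cut and sized by capillary electrophoresis; gain relative to DMSO is scored.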

[18] = BSK_3C_TissueFactor: BioMAP Diversity Plus: 3C Assay for Tissue Factor Biomarker Activity (AID 2282997; active means hit-call score of the fitted dose curve at least 0.9, where 1 is the maximum; inactive means score below 0.9); conditions: BioMAP 3C HUVEC, tissue factor biomarker readout; actives raise or lower the signal
In short: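 Values derive from bidirectional curve fitting against DMSO of Tissue Factor ELISA signals, taken 24 h after dosing primary human umbilical vein endothelial cells.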

[19] = molecular target: Nuclear receptor subfamily 1 group I member 2 (Homo sapiens) (UniProt O75469); test: ATG_PXR_TRANS: Attagene TRANS-FACTORIAL HepG2 Assay for human Pregnane X Receptor (PXR) (AID 2283008)
In short: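 Read-out is fluorescence of labelled reporter cDNA fragments separated by capillary electrophoresis after RT-PCR and HpaI digestion. Source: HepG2 cells carrying PXR-GAL4/UAS reporter constructs, treated 24 h; activity fitted upward relative to DMSO.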

[20] = molecular target: human RAR-related Orphan Receptor beta (RORb), RORB (gene 6096) (UniProt Q92753); test: ATG_RORb_TRANS: Attagene TRANS-FACTORIAL HepG2 Assay for human RAR-related Orphan Receptor beta (RORb) (AID 2283010)
In short: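 In this TRANS-format test, human HepG2 cells express chimeric NR-Gal4 fusion proteins driving GAL4-UAS reporters. After 24 h dosing, reporter transcripts are measured by fluorescent RT-PCR/capillary electrophoresis, with DMSO as negative control.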

Measured: AC50

human RAR-related Orphan Receptor gamma (RORg), RORC (gene 6097), sequence (P51449 whole entry, looked up, the tested form may be a part): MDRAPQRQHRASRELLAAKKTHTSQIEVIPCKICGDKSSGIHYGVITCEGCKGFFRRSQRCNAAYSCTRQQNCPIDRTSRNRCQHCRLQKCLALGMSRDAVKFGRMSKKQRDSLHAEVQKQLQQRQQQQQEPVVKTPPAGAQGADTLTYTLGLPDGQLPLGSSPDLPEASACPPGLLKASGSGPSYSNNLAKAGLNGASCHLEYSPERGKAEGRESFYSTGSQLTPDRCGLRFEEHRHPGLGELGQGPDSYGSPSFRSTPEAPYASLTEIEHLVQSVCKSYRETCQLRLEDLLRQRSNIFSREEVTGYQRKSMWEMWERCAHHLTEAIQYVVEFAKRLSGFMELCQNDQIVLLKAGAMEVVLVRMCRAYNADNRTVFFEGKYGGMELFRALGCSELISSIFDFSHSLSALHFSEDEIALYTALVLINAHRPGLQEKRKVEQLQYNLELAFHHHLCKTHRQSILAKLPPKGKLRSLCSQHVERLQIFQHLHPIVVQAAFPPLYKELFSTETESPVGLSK
Peroxisome proliferator-activated receptor gamma (Homo sapiens), sequence (P37231 whole entry, looked up): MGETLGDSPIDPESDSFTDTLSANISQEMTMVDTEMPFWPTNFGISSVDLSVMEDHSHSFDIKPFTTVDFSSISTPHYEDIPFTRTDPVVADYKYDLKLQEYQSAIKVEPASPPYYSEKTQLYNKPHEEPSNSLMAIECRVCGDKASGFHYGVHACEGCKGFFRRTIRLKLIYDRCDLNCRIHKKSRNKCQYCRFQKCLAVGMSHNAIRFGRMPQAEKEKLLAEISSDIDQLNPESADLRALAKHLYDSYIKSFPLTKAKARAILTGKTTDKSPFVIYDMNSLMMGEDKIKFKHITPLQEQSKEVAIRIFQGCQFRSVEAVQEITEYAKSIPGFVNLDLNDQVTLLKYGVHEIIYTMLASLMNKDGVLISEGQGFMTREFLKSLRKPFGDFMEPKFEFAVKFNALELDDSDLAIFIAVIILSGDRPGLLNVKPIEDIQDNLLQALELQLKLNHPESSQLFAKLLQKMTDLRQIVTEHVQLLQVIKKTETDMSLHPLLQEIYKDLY
human Retinoic Acid Receptor gamma (RARg), RARG (gene 5916), sequence (P13631 whole entry, looked up, the tested form may be a part): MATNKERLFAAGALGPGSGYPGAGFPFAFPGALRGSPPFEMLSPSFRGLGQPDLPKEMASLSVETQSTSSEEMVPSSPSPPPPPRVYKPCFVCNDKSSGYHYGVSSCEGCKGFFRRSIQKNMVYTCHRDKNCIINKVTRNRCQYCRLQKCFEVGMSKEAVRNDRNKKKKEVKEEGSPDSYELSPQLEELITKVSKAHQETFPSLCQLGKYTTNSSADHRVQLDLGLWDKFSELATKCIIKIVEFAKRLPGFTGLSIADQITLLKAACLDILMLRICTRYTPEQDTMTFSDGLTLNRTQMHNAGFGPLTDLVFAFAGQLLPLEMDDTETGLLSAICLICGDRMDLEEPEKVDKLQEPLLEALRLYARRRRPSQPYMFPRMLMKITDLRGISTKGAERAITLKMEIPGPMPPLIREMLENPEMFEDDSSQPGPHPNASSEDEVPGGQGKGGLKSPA
human Thyroid Receptor alpha (THRa1), THRA (gene 7067), sequence (P10827 whole entry, looked up, the tested form may be a part): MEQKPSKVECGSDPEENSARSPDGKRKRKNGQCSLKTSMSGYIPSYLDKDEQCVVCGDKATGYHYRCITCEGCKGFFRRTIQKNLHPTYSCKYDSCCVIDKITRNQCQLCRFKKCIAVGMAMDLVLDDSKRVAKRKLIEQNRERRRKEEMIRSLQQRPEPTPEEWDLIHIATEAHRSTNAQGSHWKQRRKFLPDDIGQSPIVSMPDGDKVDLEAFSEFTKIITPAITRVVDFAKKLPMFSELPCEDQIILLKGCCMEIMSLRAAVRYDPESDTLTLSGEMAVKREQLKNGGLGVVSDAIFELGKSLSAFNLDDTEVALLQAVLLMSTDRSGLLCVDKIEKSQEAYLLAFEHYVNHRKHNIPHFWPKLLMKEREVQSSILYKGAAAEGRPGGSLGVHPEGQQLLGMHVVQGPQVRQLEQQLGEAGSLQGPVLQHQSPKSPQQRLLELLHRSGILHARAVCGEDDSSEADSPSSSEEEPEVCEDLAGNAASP
human Retinoid X Receptor beta (RXRb), RXRB (gene 6257), sequence (P28702 whole entry, looked up): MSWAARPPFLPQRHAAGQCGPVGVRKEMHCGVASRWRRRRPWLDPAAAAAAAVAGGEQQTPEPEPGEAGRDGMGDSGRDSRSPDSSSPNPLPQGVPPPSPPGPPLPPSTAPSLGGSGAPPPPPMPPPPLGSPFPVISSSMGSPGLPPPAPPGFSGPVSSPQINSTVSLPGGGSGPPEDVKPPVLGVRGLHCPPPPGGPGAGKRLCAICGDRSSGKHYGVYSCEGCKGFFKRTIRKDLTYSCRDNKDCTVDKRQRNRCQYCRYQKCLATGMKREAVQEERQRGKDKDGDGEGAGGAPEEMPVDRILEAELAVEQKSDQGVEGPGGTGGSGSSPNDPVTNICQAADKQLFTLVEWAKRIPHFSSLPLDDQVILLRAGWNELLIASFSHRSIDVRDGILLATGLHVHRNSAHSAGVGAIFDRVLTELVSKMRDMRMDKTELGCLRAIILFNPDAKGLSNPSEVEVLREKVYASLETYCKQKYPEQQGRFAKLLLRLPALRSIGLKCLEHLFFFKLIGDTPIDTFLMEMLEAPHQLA
Nuclear receptor subfamily 1 group I member 2 (Homo sapiens), sequence (O75469 whole entry, looked up, the tested form may be a part): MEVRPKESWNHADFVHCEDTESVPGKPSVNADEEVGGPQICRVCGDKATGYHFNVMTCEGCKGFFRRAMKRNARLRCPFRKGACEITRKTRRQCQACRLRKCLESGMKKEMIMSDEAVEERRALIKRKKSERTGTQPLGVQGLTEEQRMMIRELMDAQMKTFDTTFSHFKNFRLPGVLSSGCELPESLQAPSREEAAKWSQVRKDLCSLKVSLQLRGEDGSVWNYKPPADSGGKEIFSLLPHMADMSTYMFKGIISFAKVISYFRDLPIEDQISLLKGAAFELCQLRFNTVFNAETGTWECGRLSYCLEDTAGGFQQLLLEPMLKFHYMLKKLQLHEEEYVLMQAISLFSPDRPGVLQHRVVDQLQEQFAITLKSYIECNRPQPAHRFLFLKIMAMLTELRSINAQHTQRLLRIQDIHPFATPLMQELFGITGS
human Peroxisome Proliferator-activated Receptor alpha (PPARa), PPARA (gene 5465), sequence (Q07869 whole entry, looked up, the tested form may be a part): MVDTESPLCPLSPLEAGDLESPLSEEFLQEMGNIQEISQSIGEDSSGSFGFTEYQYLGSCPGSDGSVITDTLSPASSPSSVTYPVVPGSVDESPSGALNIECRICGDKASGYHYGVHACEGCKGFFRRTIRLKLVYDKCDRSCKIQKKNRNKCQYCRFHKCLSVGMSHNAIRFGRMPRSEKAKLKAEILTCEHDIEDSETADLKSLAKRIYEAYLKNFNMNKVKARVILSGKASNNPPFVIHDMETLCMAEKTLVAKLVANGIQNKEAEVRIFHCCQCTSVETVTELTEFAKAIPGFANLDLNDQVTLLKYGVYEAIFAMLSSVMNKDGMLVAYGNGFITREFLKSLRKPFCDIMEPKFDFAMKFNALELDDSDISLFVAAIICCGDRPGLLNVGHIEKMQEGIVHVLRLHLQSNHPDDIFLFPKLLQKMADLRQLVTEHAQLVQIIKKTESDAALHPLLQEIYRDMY
human Peroxisome Proliferator-activated Receptor delta (PPARd), PPARD (gene 5467), sequence (Q03181 whole entry, looked up, the tested form may be a part): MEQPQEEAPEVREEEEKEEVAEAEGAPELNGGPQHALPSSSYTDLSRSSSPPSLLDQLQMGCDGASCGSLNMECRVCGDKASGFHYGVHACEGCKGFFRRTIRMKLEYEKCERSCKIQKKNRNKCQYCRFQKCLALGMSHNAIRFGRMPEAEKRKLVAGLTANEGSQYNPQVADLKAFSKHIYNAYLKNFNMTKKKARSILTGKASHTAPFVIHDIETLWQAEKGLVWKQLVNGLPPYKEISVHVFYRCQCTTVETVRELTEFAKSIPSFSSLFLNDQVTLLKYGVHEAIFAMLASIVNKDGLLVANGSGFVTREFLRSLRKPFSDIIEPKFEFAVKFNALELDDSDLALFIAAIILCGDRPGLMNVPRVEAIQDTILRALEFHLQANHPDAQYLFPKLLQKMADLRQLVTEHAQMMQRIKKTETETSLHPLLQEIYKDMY
Cellular tumor antigen p53 (Homo sapiens), sequence (P04637 whole entry, looked up): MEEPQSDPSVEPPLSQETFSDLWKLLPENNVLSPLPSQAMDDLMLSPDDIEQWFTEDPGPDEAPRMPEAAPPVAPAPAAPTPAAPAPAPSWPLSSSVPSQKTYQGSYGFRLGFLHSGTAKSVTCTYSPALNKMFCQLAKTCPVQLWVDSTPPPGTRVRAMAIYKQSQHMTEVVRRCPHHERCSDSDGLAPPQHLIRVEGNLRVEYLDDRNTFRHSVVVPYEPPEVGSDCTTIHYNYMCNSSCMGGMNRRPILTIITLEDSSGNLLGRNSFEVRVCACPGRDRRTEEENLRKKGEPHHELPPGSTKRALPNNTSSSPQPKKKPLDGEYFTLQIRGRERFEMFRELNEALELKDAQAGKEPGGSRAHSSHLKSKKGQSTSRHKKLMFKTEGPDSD
human RAR-related Orphan Receptor beta (RORb), RORB (gene 6096), sequence (Q92753 whole entry, looked up, the tested form may be a part): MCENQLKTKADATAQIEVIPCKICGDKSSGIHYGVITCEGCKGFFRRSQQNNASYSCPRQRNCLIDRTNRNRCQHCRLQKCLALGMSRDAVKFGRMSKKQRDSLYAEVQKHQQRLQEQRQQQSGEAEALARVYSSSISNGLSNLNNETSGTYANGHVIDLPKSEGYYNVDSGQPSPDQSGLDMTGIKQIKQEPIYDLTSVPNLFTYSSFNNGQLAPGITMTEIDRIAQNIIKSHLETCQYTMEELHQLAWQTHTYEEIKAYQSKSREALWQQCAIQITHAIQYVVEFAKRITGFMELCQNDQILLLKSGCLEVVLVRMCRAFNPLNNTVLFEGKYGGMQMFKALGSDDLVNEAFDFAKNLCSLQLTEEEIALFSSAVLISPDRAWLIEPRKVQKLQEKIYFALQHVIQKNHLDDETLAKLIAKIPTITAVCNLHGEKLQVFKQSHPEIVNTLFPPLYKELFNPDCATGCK

CCCCCCCCc1ccc(O)cc1
active: [3] 37.2 µM | [4] 31.9 µM | [5] 33.5 µM | [6] 24.8 µM | [8] 35.6 µM | [11] 8.43 µM | [12] 22 µM | [13] 33.5 µM | [16] 24.5 µM | [17] 43.7 µM
inactive: [1] | [2] | [6] | [7] | [9] | [10] | [13] | [14] | [15] | [17]

C=C(C)C(=O)[O][Sn]([CH2]CCC)([CH2]CCC)[CH2]CCC
inactive: [2] | [6] | [7] | [17]
active: [1] 0.412 µM | [3] 0.148 µM | [4] 0.148 µM | [5] 0.254 µM | [8] 0.155 µM | [11] 0.148 µM | [12] 0.291 µM | [15] 0.00348 µM | [16] 0.0323 µM

CCCCC(CC)CO[N+](=O)[O-] (stereo not given)
active: [18] 28.6 µM | [5] 30.4 µM | [11] 30.8 µM | [16] 99.5 µM
inactive: [1] | [2] | [3] | [4] | [7] | [8] | [14] | [15]

[O-][Cl+2]([O-])O
inactive: [1] | [2]

COP(=S)(OC)Oc1ccc(Sc2ccc(OP(=S)(OC)OC)cc2)cc1
inactive: [1] | [2] | [18] | [4] | [7] | [8] | [13] | [14] | [15] | [16] | [17]
active: [3] 20 µM | [5] 20 µM | [6] 22.7 µM | [11] 15.7 µM | [12] 13.7 µM | [19] 4.45 µM

O=C(OC1CCCCC1)c1ccccc1C(=O)OC1CCCCC1
active: [18] 7.93 µM | [3] 11.9 µM | [4] 11.7 µM | [5] 12.1 µM | [8] 14.6 µM | [11] 9.38 µM | [12] 8.15 µM | [19] 0.554 µM | [16] 7.44 µM
inactive: [1] | [2] | [17]

CC(C)(C)c1cc(O)ccc1O
inactive: [2] | [3] | [6] | [8] | [14] | [17]
active: [1] 129 µM | [4] 28.1 µM | [5] 27.4 µM | [11] 9.85 µM | [12] 52.5 µM | [19] 3.34 µM

CC12CC1(C)C(=O)N(c1cc(Cl)cc(Cl)c1)C2=O (stereo not given)
active: [19] 2.03 µM and 4.13 µM and 2.07 µM
inactive: [1] | [2] | [3] | [4] | [5] | [6] | [7] | [8] | [11] | [12] | [19] | [20] | [14] | [15] | [16] | [17]
